Assay results as given in PubChem BioAssay (NCI).
The panel holds about 83,000 compounds, 20% with a hit somewhere; the sample as a whole holds those more often.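 Negative percent growth values reflect cell death: -40 means 40% of the cells present at the start died, and -100 means all died.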 Calls of active or inactive are those of the source. The calls were made as follows: active = growth percent below 10; inactive = the rest.

What was measured:
Test in all cases: NCI-60 one-dose screen, 48 h (100 = growth as untreated, 0 = no growth, -100 = all killed)
Settings in all cases: 10 µM unless noted
[1] = tested on: NCI-H23 lung
[2] = tested on: NCI-H226 lung
[3] = tested on: NCI-H322M lung
[4] = tested on: HOP-62 NSCLC
[5] = tested on: NCI-H460 lung
[6] = tested on: HOP-92 NSCLC
[7] = tested on: NCI-H522 lung
[8] = tested on: 786-0 renal
[9] = tested on: DU-145 prostate
[10] = tested on: K-562 leukemia
[11] = tested on: MALME-3M melanoma
[12] = tested on: MDA-MB-231 breast
[13] = tested on: RXF 393 renal
[14] = tested on: SF-268 CNS
[15] = tested on: SF-295 CNS
[16] = tested on: SF-539 CNS
[17] = tested on: UACC-257 melanoma
[18] = tested on: M14 melanoma
[19] = tested on: A549/ATCC NSCLC
[20] = tested on: COLO 205 colon

Measured: growth

O=S(=O)(Cc1ccccc1)c1nc2ccccc2s1
inactive: [1] 56.3% | [2] 82.9% | [3] 93.8% | [4] 105% | [5] 103% | [6] 33.7% | [7] 13.2% | [8] 88.9% | [9] 86.7% | [10] 13.5% | [11] 73.6% | [12] 85.1% | [13] 109% | [14] 79% | [15] 109% | [16] 92% | [17] 78.7% | [18] 18.3%

COc1ccccc1C(=O)NC(=S)Nc1ccc(-c2nc3ccccc3[nH]2)cc1
active: [5] 4.59% | [12] -10.1%
inactive: [1] 58.4% | [2] 46.3% | [3] 80.7% | [4] 46.2% | [6] 101% | [7] 91.4% | [8] 41.5% | [9] 42.9% | [10] 48% | [11] 27.5% | [13] 49.1% | [14] 49.2% | [15] 61.3% | [16] 48.1% | [17] 94.3% | [18] 54.3%

O=C1C(Cl)C(c2ccccc2Cl)N1n1cnnc1 (configuration not stated)
inactive: [1] 101% | [2] 102% | [3] 93.5% | [5] 101% | [6] 91.1% | [7] 92.9% | [19] 91.1% | [8] 97.1% | [9] 104% | [10] 102% | [11] 95.6% | [12] 94.8% | [13] 98.6% | [14] 102% | [15] 100% | [16] 85.3% | [17] 91.5% | [18] 93.1%

CC(C)c1ccc(NC(=O)Cc2ccc(Nc3ncnc4cc(-c5cnn(CCN(C)C)c5)ccc34)cc2)cc1
active: [1] -61.7% [30 µM] | [3] -99.7% [30 µM] | [4] -0.67% [30 µM] | [5] -90.5% [30 µM] | [6] -45.3% [30 µM] | [8] -59.1% [30 µM] | [20] -46.7% [30 µM] | [9] -97.5% [30 µM] | [10] -34.9% [30 µM] | [11] -88.7% [30 µM] | [12] -77.8% [30 µM] | [14] -62.3% [30 µM] | [15] -61.9% [30 µM] | [16] -88.8% [30 µM]
inactive: [2] 50.6% [30 µM] | [17] 54.7% [30 µM]

CCOC(=O)c1sc(-c2ccc(OS(=O)(=O)c3ccc(C(C)(C)C)cc3)c(C=O)c2)nc1C
inactive: [1] 33.3% | [2] 48.5% | [3] 93.7% | [5] 41.7% | [6] 21.1% | [7] 22.1% | [19] 84.9% | [8] 47.2% | [20] 72.7% | [9] 43.8% | [10] 16.1% | [11] 45.1% | [12] 53.7% | [14] 32.9% | [15] 28.6% | [16] 45.6% | [17] 52%

Cc1csc(NC(=O)c2sc3nc(-c4cccs4)ccc3c2N)n1
inactive: [1] 94.2% | [2] 96.9% | [3] 102% | [4] 90.4% | [5] 99.3% | [6] 84.7% | [19] 94.7% | [20] 103% | [9] 96.4% | [10] 90.2% | [11] 99.6% | [12] 93.4% | [13] 107% | [14] 102% | [15] 99.7% | [16] 96.9% | [17] 109%

CCN(CC)CCOC(=O)N1c2ccccc2Sc2ccccc21
inactive: [1] 104% | [2] 95.2% | [3] 89.7% | [5] 103% | [6] 73.1% | [7] 68.7% | [19] 88.9% | [8] 91.4% | [9] 99.9% | [10] 90.7% | [11] 91.4% | [12] 81.9% | [13] 98.3% | [14] 102% | [15] 93.8% | [16] 100% | [17] 102% | [18] 93.4%

C#C[C@]1(O)CC[C@H]2[C@@H]3CC=C4c5sc(N=C(N)N)nc5CC[C@]4(C)[C@H]3CC[C@@]21C
inactive: [1] 28.5% | [2] 35.2% | [3] 27.9% | [6] 32.7%
active: [4] -37.5% | [5] -14.5% | [19] -13.1% | [20] -38.7% | [9] 8.62% | [10] -21.1% | [11] -76.2% | [12] -45.4% | [13] -56.6% | [14] -15% | [15] -56.2% | [16] -81.3% | [17] -44.8%

COc1cccc(CCC2CCCN(c3cc(C)nc(N)n3)C2)c1 (configuration not stated)
inactive: [1] 22.1% | [2] 55.9% | [3] 40% | [5] 14.3% | [6] 23% | [19] 29.1% | [8] 19% | [9] 25.9% | [10] 10.9% | [11] 55.2% | [12] 22.7% | [13] 22.3% | [14] 42.6% | [15] 14.7% | [16] 10.1% | [17] 44.5%
active: [7] 2.3% | [18] 6.51%

COc1ccc(OC)c(Nc2nc3nonc3nc2Nc2cccc(Br)c2)c1
inactive: [2] 13.4% | [8] 22.1% | [9] 26% | [10] 10.2% | [11] 11.3% | [13] 23.7% | [14] 21.1%
active: [1] 6.27% | [3] 5.13% | [5] 0.718% | [6] -25.5% | [7] -13% | [19] 9.15% | [20] -79.3% | [12] -8.18% | [15] -19.3% | [16] -7.16% | [17] -12.5%

Cc1nc(C)c(-c2nn3c(-c4cccc(F)c4)nnc3s2)s1
inactive: [1] 97.3% | [2] 102% | [3] 106% | [5] 102% | [6] 86.2% | [7] 77.6% | [19] 87% | [20] 101% | [9] 102% | [10] 70.4% | [11] 111% | [12] 107% | [13] 96.3% | [14] 97.6% | [15] 100% | [16] 104% | [17] 92.4%

O=C(NCc1cn(Cc2cccc(Oc3ccccc3)c2)nn1)c1cccnc1NCc1ccc(Cl)cc1
inactive: [1] 20.6% | [2] 12.5% | [3] 54.5% | [5] 17.1% | [6] 22.1% | [7] 20.8% | [19] 22.5% | [8] 38% | [9] 15% | [10] 11.8% | [11] 48.2% | [12] 25.4% | [14] 45.3% | [15] 19.7% | [17] 47.3%
active: [13] 3.54% | [16] -15.3% | [18] 6.76%

COc1ccc(-c2nc3ccccn3c2/C=C/C(=O)c2cc(OC)c(OC)c(OC)c2)cc1
active: [16] 8.84%
inactive: [1] 45.1% | [2] 71.7% | [3] 73.2% | [5] 34.4% | [6] 22.7% | [7] 26.7% | [19] 55.8% | [8] 63.1% | [9] 58.1% | [10] 49.8% | [11] 43.3% | [12] 42.1% | [13] 43.9% | [14] 38.2% | [15] 123% | [17] 55.3%

O=S(=O)(Nc1ccsc1-c1nc(-c2ccccc2)no1)c1cc(Cl)cc(Cl)c1
inactive: [1] 94.4% | [2] 98.6% | [3] 95.4% | [5] 100% | [6] 83.5% | [7] 77.3% | [19] 90% | [8] 98.5% | [9] 101% | [10] 105% | [11] 99.6% | [12] 102% | [13] 101% | [14] 92.8% | [15] 98.3% | [16] 91.4% | [17] 85.8% | [18] 92.1%

CC(=O)c1sc(-c2ccccc2)cc1N
inactive: [1] 101% | [2] 96.6% | [3] 96.9% | [5] 102% | [6] 97.7% | [7] 72.5% | [19] 76% | [8] 92.7% | [20] 109% | [9] 102% | [11] 112% | [12] 99.6% | [13] 107% | [14] 104% | [15] 99.7% | [16] 97.1% | [17] 90.6%

C=C1C(=O)O[C@H]2[C@H]1CC/C(COC(=O)NCc1ccc(Cn3c(=O)sn(CCCCl)c3=O)cc1)=C\CC[C@@]1(C)O[C@@H]21
inactive: [1] 70.8% | [2] 58.7% | [3] 88.8% | [5] 101% | [19] 90.5% | [8] 38.1% | [12] 14.4% | [14] 44.5% | [15] 101% | [17] 10.4%
active: [6] -53.8% | [7] -89.7% | [9] 8.01% | [10] 0.0582% | [11] -57.1% | [13] -76.7% | [16] -7.17% | [18] 5.43%

COc1cc2oc3cc(C)oc(=O)c3c2cc1OC
inactive: [1] 94.1% | [2] 96.8% | [3] 103% | [5] 105% | [6] 92.9% | [7] 82.1% | [19] 87.7% | [8] 83.4% | [9] 99.6% | [10] 128% | [12] 99.4% | [13] 104% | [14] 108% | [15] 89.7% | [16] 94.8% | [17] 92.8% | [18] 102%
